# Test results as given in PubChem BioAssay AID504796 (The Scripps Research Institute Molecular Screening Center, 2011).
# The other results are listed elsewhere or left out. Unmarked numbers belong to inactive results. The source made the active and inactive calls. No stated cut-off is given here; in the data, active means activation above about 20%; inactive means the rest.
# Assay: fluorescence polarization artefacts, biochemical, artefact control for PKA-R2B activator project (AID 504796);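 further: Cy5 labelled IP20 peptide probe with compound but no PKA protein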
# Conditions: FP artifact counterscreen, at 11.4 µM, hits give high values
row,SMILES,activation
1,COc1ccc([N+](=O)[O-])cc1C1NN=C(c2cccc3ccccc23)S1 (stereo not drawn),4.38%
2,CC(C)(C)c1ccc(C(=O)N2CCC(C(=O)N3CCCCC3)CC2)cc1,4.67%
3,O=S(=O)(NCCNS(=O)(=O)c1ccccc1)c1ccccc1,4.68%
4,CCCC(=O)Nc1ncnc2c1ncn2[C@@H]1O[C@@H]2OP(=O)(O)OC[C@H]2[C@H]1OC(=O)CCC,0.15%
5,N#Cc1ccccc1CN1C(=O)S/C(=C/c2cccn2-c2cccc(C(=O)O)c2)C1=O,19.3% (active)
6,O=C(CNC(=O)c1ccccc1)NCC(=O)OCC(=O)c1ccccc1,9.84%
7,COc1ccc(CC(NC(C)=O)C(=O)NC2CCN(C(=O)c3ccc(Cl)cc3)CC2)cc1 (stereo not drawn),3.95%
8,O=C(CN(C(=O)CCC(=O)Nc1nccs1)c1ccc(F)cc1)NCc1ccc2c(c1)OCO2,-1.45%
9,CC(C)(C)c1nnc(N/N=C/c2ccc(O)cc2)n(N)c1=O,1.05%
10,O=C(CCCN1C(=O)c2cccc3cccc(c23)C1=O)N1CCN(Cc2ccc3c(c2)OCO3)CC1,1.66%
11,O=C(O)C1=C(C(=O)O)C2CCC1C2,5.92%
12,COc1cccc(Nc2nnc(SCC(=O)N3CC(C)OC(C)C3)s2)c1 (stereo not drawn),1.43%
13,COc1ccc(C/C(C)=N/NC(=O)c2ccncc2)cc1,1.96%
